Results: PubChem BioAssay AID1159580 (chemical genetic matrix, 2015)
Out of some 5,500 compounds screened, about 2,000 (36%) were called active. Roughly 18% stayed inconclusive and do not appear here. Cut-off read from the data, not from the text of the source: active = normalized growth mostly below about 0.91 (no sharp cut-off); inconclusive = no clear call, values can overlap the other calls; inactive = mostly above about 0.92. Some of the results follow.

Experiment: chemical genetic growth profiling, strain panel (AID 1159580);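 note: tested at 20 µM; growth read once vehicle control cultures reached saturation at 30 °C; 1 = growth at the plate median or of vehicle wells; lower values mean less growth of the strain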
Details: growth OD

Measured: normalized growth

COc1c(O)cc(O)cc1O
inactive: S. cerevisiae deletion strains, locus YJR066W, strain TOR1, stronger effect = lower value 0.977 | S. cerevisiae deletion strains, locus YKL009W, strain mrt4, stronger effect = lower value 1.07 | S. cerevisiae deletion strains, locus YKL068W, stronger effect = lower value 0.995 | S. cerevisiae deletion strains, locus YKL085W, strain MDH1 (second series), stronger effect = lower value 1.02 | S. cerevisiae deletion strains, locus YKL085W, strain MDH1, stronger effect = lower value 1.02 | S. cerevisiae deletion strains, locus YKL160W, strain elf1, stronger effect = lower value 1.02 | S. cerevisiae deletion strains, locus YKR001C, strain vps1, stronger effect = lower value 1.01 | S. cerevisiae deletion strains, locus YKR026C, strain gcn3, stronger effect = lower value 0.991 | S. cerevisiae deletion strains, locus YKR091W, strain srl3, stronger effect = lower value 0.996 | S. cerevisiae deletion strains, locus YLL001W, strain dnm1, stronger effect = lower value 0.999 | S. cerevisiae deletion strains, locus YLL026W, stronger effect = lower value 0.994 | S. cerevisiae deletion strains, locus YLL041C, strain sdh2, stronger effect = lower value 0.996 | S. cerevisiae deletion strains, locus YLR027C, strain aat2, stronger effect = lower value 0.985 | S. cerevisiae deletion strains, locus YLR039C, strain RIC1, stronger effect = lower value 1.06 | S. cerevisiae deletion strains, locus YLR058C, strain SHM2, stronger effect = lower value 1.01 | S. cerevisiae deletion strains, locus YLR102C, strain apc9, stronger effect = lower value 0.987 | S. cerevisiae deletion strains, locus YLR113W, strain HOG1, stronger effect = lower value 1.03 | S. cerevisiae deletion strains, locus YLR221C, strain rsa3, stronger effect = lower value 0.992 | S. cerevisiae deletion strains, locus YLR258W, strain gsy2, stronger effect = lower value 0.997 | S. cerevisiae deletion strains, locus YLR262C, strain YPT6 (second series), stronger effect = lower value 1.02 | S. cerevisiae deletion strains, locus YLR262C, strain YPT6, stronger effect = lower value 1.08 | S. cerevisiae deletion strains, locus YLR268W, strain sec22, stronger effect = lower value 1.05 | S. cerevisiae deletion strains, locus YLR320W, strain mms22, stronger effect = lower value 0.994 | S. cerevisiae deletion strains, locus YLR330W, strain CHS5, stronger effect = lower value 1.01 | S. cerevisiae deletion strains, locus YLR342W, strain FKS1 (second series), stronger effect = lower value 1.08 | S. cerevisiae deletion strains, locus YLR342W, strain FKS1, stronger effect = lower value 0.997 | S. cerevisiae deletion strains, locus YLR357W, strain rsc2, stronger effect = lower value 0.958 | S. cerevisiae deletion strains, locus YLR370C, strain arc18, stronger effect = lower value 0.992 | S. cerevisiae deletion strains, locus YLR371W, strain rom2, stronger effect = lower value 0.984 | S. cerevisiae deletion strains, locus YLR384C, strain iki3, stronger effect = lower value 1 | S. cerevisiae deletion strains, locus YLR418C, strain cdc73, stronger effect = lower value 0.988 | S. cerevisiae deletion strains, locus YML016C, strain PPZ1, stronger effect = lower value 0.994 | S. cerevisiae deletion strains, locus YML032C, strain rad52, stronger effect = lower value 1.02 | S. cerevisiae deletion strains, locus YML120C, strain ndi1, stronger effect = lower value 1 | S. cerevisiae deletion strains, locus YML124C, strain tub3, stronger effect = lower value 0.997 | S. cerevisiae deletion strains, locus YMR058W, strain fet3, stronger effect = lower value 1.01 | S. cerevisiae deletion strains, locus YMR078C, strain ctf18, stronger effect = lower value 0.986 | S. cerevisiae deletion strains, locus YMR125W, strain sto1, stronger effect = lower value 0.992 | S. cerevisiae deletion strains, locus YMR129W, stronger effect = lower value 0.99 | S. cerevisiae deletion strains, locus YMR205C, strain PFK2, stronger effect = lower value 0.997 | S. cerevisiae deletion strains, locus YMR223W, strain ubp8, stronger effect = lower value 1.01 | S. cerevisiae deletion strains, locus YMR231W, strain pep5, stronger effect = lower value 0.967 | S. cerevisiae deletion strains, locus YMR307W, strain GAS1, stronger effect = lower value 1.08 | S. cerevisiae deletion strains, locus YNL067W, strain RPL9B, stronger effect = lower value 1 | S. cerevisiae deletion strains, locus YNL071W, strain lat1, stronger effect = lower value 1 | S. cerevisiae deletion strains, locus YNL128W, strain TEP1, stronger effect = lower value 1.04 | S. cerevisiae deletion strains, locus YNL183C, strain NPR1, stronger effect = lower value 0.988 | S. cerevisiae deletion strains, locus YNL209W, strain ssb2, stronger effect = lower value 1.02 | S. cerevisiae deletion strains, locus YNL233W, strain BNI4, stronger effect = lower value 0.99 | S. cerevisiae deletion strains, locus YNL248C, strain rpa49, stronger effect = lower value 1 | S. cerevisiae deletion strains, locus YNL250W, strain rad50, stronger effect = lower value 0.956 | S. cerevisiae deletion strains, locus YNL271C, strain bni1, stronger effect = lower value 0.994 | S. cerevisiae deletion strains, locus YNL298W, strain CLA4, stronger effect = lower value 0.998 | S. cerevisiae deletion strains, locus YNL307C, strain MCK1, stronger effect = lower value 0.998 | S. cerevisiae deletion strains, locus YNL322C, strain KRE1 (second series), stronger effect = lower value 0.987 | S. cerevisiae deletion strains, locus YNR049C, strain mso1, stronger effect = lower value 0.994 | S. cerevisiae deletion strains, locus YNR052C, strain pop2, stronger effect = lower value 0.985 | S. cerevisiae deletion strains, locus YOL012C, strain htz1 0.85 | S. cerevisiae deletion strains, locus YOL147C, strain pex11, stronger effect = lower value 1 | S. cerevisiae deletion strains, locus YOR001W, strain rrp6, stronger effect = lower value 1.01 | S. cerevisiae deletion strains, locus YOR061W, strain CKA2, stronger effect = lower value 1.01 | S. cerevisiae deletion strains, locus YOR069W, strain VPS5, stronger effect = lower value 0.986 | S. cerevisiae deletion strains, locus YOR070C, strain gyp1, stronger effect = lower value 1.02 | S. cerevisiae deletion strains, locus YOR080W, strain dia2, stronger effect = lower value 0.99 | S. cerevisiae deletion strains, locus YOR083W, strain WHI5, stronger effect = lower value 1.01 | S. cerevisiae deletion strains, locus YOR106W, strain vam3, stronger effect = lower value 1.04 | S. cerevisiae deletion strains, locus YOR136W, strain idh2, stronger effect = lower value 0.991 | S. cerevisiae deletion strains, locus YOR144C, strain elg1, stronger effect = lower value 1 | S. cerevisiae deletion strains, locus YOR184W, strain ser1, stronger effect = lower value 1.1 | S. cerevisiae deletion strains, locus YOR231W, strain MKK1, stronger effect = lower value 1.04 | S. cerevisiae deletion strains, locus YOR265W, strain rbl2, stronger effect = lower value 1.02 | S. cerevisiae deletion strains, locus YOR270C, strain vph1, stronger effect = lower value 1.04 | S. cerevisiae deletion strains, locus YOR290C, strain snf2, stronger effect = lower value 1.01 | S. cerevisiae deletion strains, locus YOR316C, strain cot1, stronger effect = lower value 0.99 | S. cerevisiae deletion strains, locus YPL051W, strain arl3, stronger effect = lower value 1 | S. cerevisiae deletion strains, locus YPL055C, strain LGE1, stronger effect = lower value 1.07 | S. cerevisiae deletion strains, locus YPL078C, strain atp4, stronger effect = lower value 1.01 | S. cerevisiae deletion strains, locus YPL106C, strain sse1, stronger effect = lower value 0.986 | S. cerevisiae deletion strains, locus YPL240C, strain hsp82, stronger effect = lower value 1 | S. cerevisiae deletion strains, locus YPL241C, strain CIN2, stronger effect = lower value 1.01 | S. cerevisiae deletion strains, locus YPL256C, strain CLN2, stronger effect = lower value 1.02 | S. cerevisiae deletion strains, locus YPR119W, strain clb2, stronger effect = lower value 0.997 | S. cerevisiae deletion strains, locus YPR141C, strain kar3, stronger effect = lower value 0.971 | S. cerevisiae deletion strains, locus YPR163C, strain tif3, stronger effect = lower value 0.997 | S. cerevisiae deletion strains, locus YPR167C, strain met16, stronger effect = lower value 0.992 | S. cerevisiae deletion strains, strain wtn01, stronger effect = lower value 1.03 | S. cerevisiae strains, strain wild type, stronger effect = lower value 1.05
